The source of these data is PubChem BioAssay (Tox21).

Experiment [1] concerns the target Luciferin 4-monooxygenase (Photinus pyralis) (UniProt P08659). Kind of experiment: qHTS assay to identify small molecule inhibitors of firefly luciferase (AID 1224835). Note: nearly all actives have a fitted effect of over 25% in size. Note: potency is the fitted concentration of half-maximal effect. Put shortly:
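Quantitative HTS format; KM concentrations of both substrates. Purified P. pyralis FLuc activity quantified from luminescence images.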
Background: Quantitative high-throughput screening tests each substance at several concentrations.

Experiment [2] can be described thus: qHTS assay to identify small molecule agonists of the constitutive androstane receptor (CAR) signaling pathway - cell viability counter screen (AID 1224836). Note: nearly all actives have a fitted effect of over 45% in size. Note: potency is the fitted concentration of half-maximal effect. Put shortly:
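Cell viability multiplexed with the CAR agonist screen: CellTiter-Fluor fluorescence after 23 hr at 37 C. HepG2-CYP2B6-hCAR cells got compounds at 15 concentrations with PK11195 at 0.75 uM final.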

The nature of experiment [3]: qHTS assay to identify small molecule antagonists of the constitutive androstane receptor (CAR) signaling pathway - cell viability counter screen (AID 1224837). Note: nearly all actives have a fitted effect of over 45% in size. The essentials:
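HepG2-CYP2B6-hCAR cells, 2500/well, 4 hr pre-incubation; compound titration, 15 conc.; CITCO 50 nM final; 23 hr, 37 C/5% CO2; CellTiter-Fluor, fluorescence intensity.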

Experiment [4] deals with Nuclear receptor subfamily 1 group I member 3 (Homo sapiens) (UniProt Q14994). Kind of experiment: qHTS assay to identify small molecule antagonists of the constitutive androstane receptor (CAR) signaling pathway (AID 1224838).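 Note: HepG2 cells stably expressing hCAR with CYP2B6 luciferase reporter stimulated by CITCO; nearly all actives have a fitted effect of over 40% in size.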 Note: potency is the fitted concentration of half-maximal effect. The essentials:
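HepG2-CYP2B6-hCAR cells; 4 h pre-incubation; cpd (15 conc) + CITCO 50 nM final; 24 h, 37 C/5% CO2; ONE-Glo, luminescence.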

Experiment [5] shares this target. Kind of experiment: qHTS assay to identify small molecule agonists of the constitutive androstane receptor (CAR) signaling pathway (AID 1224839).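 For activation: HepG2 cells stably carrying human CAR and a CYP2B6 luciferase reporter.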 Note: nearly all actives have a fitted effect of over 15% in size. Note: potency is the fitted concentration of half-maximal effect. Put shortly:
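Luminescent ONE-Glo read-out after 24 hr, 37 C exposure of double-stable HepG2-CYP2B6-hCAR reporter cells to a 15-point compound series, in the presence of 0.75 uM PK11195 (final).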

Experiment [6] can be described thus: qHTS assay to identify small molecule antagonists of the estrogen related receptor signaling pathway with the pleiotropic PPARgamma coactivator (PGC) from Tox21 10K library - cell viability counter screen (AID 1224840; active = well fitted cell-killing curve with a large enough effect in the repeat runs, not every such curve was filed as active; note: nearly all actives have a fitted effect of over 40% in size). Put shortly:
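PGC/ERR cells, 2,000/well; 6 h pre-incubation 37 C/5% CO2; cpd in DMSO via pin tool; 17.5 h 37 C; CellTiter-Fluor, 30 min; fluorescence.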

The target of experiment [7] is Thyrotropin receptor (Homo sapiens) (UniProt P16473). Kind of experiment: qHTS assay to identify small molecule agonists of the thyroid stimulating hormone receptor (TSHR) signaling pathway (AID 1224843; calls by dose curve; note: nearly all actives have a fitted effect of over 45% in size). The essentials:
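TSHR-expressing HEK293 cells (800 per well) were exposed to compounds for 30 min at room temperature. cAMP was then detected by HTRF competition with cAMP-d2 and anti-cAMP cryptate, read after 1 h at room temperature. Fifteen concentrations, triplicate.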

Experiment [8] can be described thus: qHTS assay to identify small molecule agonists of the hypoxia (HIF-1) signaling pathway - cell viability counter screen (AID 1224844; calls by dose curve; note: nearly all actives have a fitted effect of over 50% in size; note: potency is the fitted concentration of half-maximal effect). Put shortly: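 ME-180 HRE-bla cells, 2,000/well, 0.5% dialyzed FBS; 5 hr settle, 17 hr compound at 37C/5% CO2; CCF4-AM reporter read first, then CellTiter-Glo luminescence after 30 min RT.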
The nature of experiment [9]: qHTS assay to identify small molecule agonists of H2AX (AID 1224845; active = well fitted activation curve with a large enough effect in the signal ratio in the repeat runs, not every such curve was filed as active; the % refers to the signal ratio). Put shortly:
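Wild-type CHO-K1 cells plated overnight, then exposed 3 hr at 37C to compounds at 15 concentrations (0.76% DMSO). Lysed, then HTRF anti-pH2AX(S139)-cryptate/anti-H2AX-d2 detection after 24 hr at room temperature; emissions 665 and 620 nm.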

The nature of experiment [10]: qHTS assay to identify small molecule agonists of H2AX - cell viability counter screen (AID 1224847; calls by dose curve; note: top concentration of the series differs between compounds; nearly all actives have a fitted effect of over 30% in size). Put shortly:
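Counter-screen for viability: CellTiter-Glo ATP luminescence read after 3 h compound treatment (15-point titration, 0.76% DMSO final) of CHO-K1 cells at 37C, with 30 min room-temperature reagent incubation.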

The nature of experiment [11]: qHTS RealTime-Glo MT Cell Viability Assay in HepG2 cells - 24 hour (AID 1224867). Note: nearly all actives have a fitted effect of over 50% in size. Put shortly: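 Tox21 10K library screened in qHTS format on HepG2 cells carrying RealTime-Glo reagents. Compounds were added after a 5 h preincubation, and the luminescent signal from continuous culture was measured repeatedly during 40 h treatment.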
Experiment [12] in a line: A CellTox Green Cytotoxicity Assay to monitor cytotoxicity in HEK293 cells - 0 hour (AID 1224869). Note: nearly all actives have a fitted effect of over 50% in size. Put shortly:
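Nonlytic real-time cytotoxicity: HEK293 + CellTox Green reagent plated, 5 h preincubation, pintool compound addition (23 nL in DMSO), 37 C for 40 h, fluorescence measured at successive time points.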

Experiment [13] in a line: qHTS RealTime-Glo MT Cell Viability Assay in HEK293 cells - 32 hour (AID 1224868). Note: nearly all actives have a fitted effect of over 50% in size. Note: potency is the fitted concentration of half-maximal effect. The essentials: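 Luminescence generated by NanoLuc from substrate produced by living HEK293 cells served as the viability signal. Each value reflects the reading at its stated time point during continuous 40 h compound exposure at 37 C.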
A short description of experiment [14]: qHTS assay to identify small molecule antagonists of the estrogen related receptor signaling pathway with the pleiotropic PPARgamma coactivator (PGC) from Tox21 10K library (AID 1224841; call rule not given here). The essentials: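 PGC/ERR cell line, 2,000 cells/well; 6 h pre-incubation 37 C/5% CO2; compounds (DMSO) pinned in; 18 h, 37 C; One-Glo, 30 min RT; luminescence.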
Experiment [15] in a line: qHTS assay to identify small molecule agonists of the hypoxia (HIF-1) signaling pathway (AID 1224846; active = well fitted activation curve with a large enough effect in the signal ratio in the repeat runs, not every such curve was filed as active; the % refers to the signal ratio). The essentials:
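Cell line: CellSensor HRE-bla ME-180; 2,000 cells/well; 0.5% dialyzed FBS; 5 h preincubation; DMSO compound pin transfer; 17 h, 37C, 5% CO2; CCF4-AM added; bla FRET signal scored for activation.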

Experiment [16] in a line: qHTS assay to identify small molecule antagonists of the estrogen related receptor (ERR) signaling pathway from Tox21 library (AID 1224848). Note: nearly all actives have a fitted effect of over 50% in size. Put shortly: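 Cells: ERR line, 2,000/well; 6 h preincubation 37 C/5% CO2. Cpd in DMSO via pin tool; 18 h, 37 C. ONE-Glo, 30 min RT, luminescence.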
The nature of experiment [17]: qHTS assay to identify small molecule antagonists of the estrogen related receptor (ERR) signaling pathway from Tox21 library - cell viability counter screen (AID 1224834). Note: nearly all actives have a fitted effect of over 30% in size. Note: potency is the fitted concentration of half-maximal effect. Put shortly: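 Fluorescence from CellTiter-Fluor gives the viability read-out, taken 30 min after reagent addition. Before that, ERR cells seeded 6 h earlier were incubated with compounds for 17.5 h at 37 C.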

Experiment [18] in a line: qHTS assay to identify small molecule agonists of the estrogen related receptor signaling pathway with the pleiotropic PPARgamma coactivator (PGC) from Tox21 10K library (AID 1224842). Note: nearly all actives have a fitted effect of over 15% in size. Put shortly:
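PGC/ERR reporter cells (NTP line) were seeded 2,000 per well, rested 6 h at 37 C/5% CO2, then pin-dosed with compounds in DMSO for 18 h at 37 C; luciferase read by One-Glo luminescence after 30 min at room temperature.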

A short description of experiment [19]: qHTS assay to identify small molecule agonists of the estrogen related receptor (ERR) signaling pathway from Tox21 library (AID 1224849; calls by dose curve; note: nearly all actives have a fitted effect of over 15% in size). Conditions: ERR reporter cell line, ONE-Glo luciferase, 18 h; at 92.4 µM (top of the series) unless noted. The essentials: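 ERR cells, 6 h pre-incubation 37 C/5% CO2; cpd in DMSO pinned; 18 h 37 C; ONE-Glo added, 30 min RT; luminescence read. Agonist mode, qHTS.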

A number with no mark means an inactive call. Results filed as inconclusive are left out. Active and inactive are the calls of the source. Unless noted, calls come from the whole dose curve; as a rule, active = well fitted curve in the direction sought with a large enough effect in the repeat runs; inconclusive = weak or mixed curves; inactive = no such curve, though single readings can be large; an effect the other way counts as inactive or inconclusive.
% is set by controls: 0 for no effect and ±100 for the full control effect.

Chain of Thyrotropin receptor (Homo sapiens) (P16473 whole entry, looked up): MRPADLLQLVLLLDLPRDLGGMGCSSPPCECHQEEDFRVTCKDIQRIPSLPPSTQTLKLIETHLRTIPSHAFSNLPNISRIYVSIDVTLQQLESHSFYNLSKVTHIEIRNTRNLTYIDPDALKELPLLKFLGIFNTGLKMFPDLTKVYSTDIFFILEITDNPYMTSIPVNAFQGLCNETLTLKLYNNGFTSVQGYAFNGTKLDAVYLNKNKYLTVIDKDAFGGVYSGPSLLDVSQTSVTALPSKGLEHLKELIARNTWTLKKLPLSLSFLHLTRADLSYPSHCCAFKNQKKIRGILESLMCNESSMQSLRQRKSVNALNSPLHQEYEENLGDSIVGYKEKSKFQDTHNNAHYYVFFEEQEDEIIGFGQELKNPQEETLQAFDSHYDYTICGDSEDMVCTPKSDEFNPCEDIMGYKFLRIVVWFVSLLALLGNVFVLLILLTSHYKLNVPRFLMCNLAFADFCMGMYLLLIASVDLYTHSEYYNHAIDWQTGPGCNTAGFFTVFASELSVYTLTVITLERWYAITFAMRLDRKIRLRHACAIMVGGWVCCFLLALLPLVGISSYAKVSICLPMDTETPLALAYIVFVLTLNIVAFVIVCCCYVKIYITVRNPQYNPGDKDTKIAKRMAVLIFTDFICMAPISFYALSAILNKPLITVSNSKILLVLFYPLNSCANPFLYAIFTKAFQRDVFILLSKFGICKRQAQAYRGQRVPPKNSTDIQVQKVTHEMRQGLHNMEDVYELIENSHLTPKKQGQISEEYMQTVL
Chain of Luciferin 4-monooxygenase (Photinus pyralis) (P08659 whole entry, looked up): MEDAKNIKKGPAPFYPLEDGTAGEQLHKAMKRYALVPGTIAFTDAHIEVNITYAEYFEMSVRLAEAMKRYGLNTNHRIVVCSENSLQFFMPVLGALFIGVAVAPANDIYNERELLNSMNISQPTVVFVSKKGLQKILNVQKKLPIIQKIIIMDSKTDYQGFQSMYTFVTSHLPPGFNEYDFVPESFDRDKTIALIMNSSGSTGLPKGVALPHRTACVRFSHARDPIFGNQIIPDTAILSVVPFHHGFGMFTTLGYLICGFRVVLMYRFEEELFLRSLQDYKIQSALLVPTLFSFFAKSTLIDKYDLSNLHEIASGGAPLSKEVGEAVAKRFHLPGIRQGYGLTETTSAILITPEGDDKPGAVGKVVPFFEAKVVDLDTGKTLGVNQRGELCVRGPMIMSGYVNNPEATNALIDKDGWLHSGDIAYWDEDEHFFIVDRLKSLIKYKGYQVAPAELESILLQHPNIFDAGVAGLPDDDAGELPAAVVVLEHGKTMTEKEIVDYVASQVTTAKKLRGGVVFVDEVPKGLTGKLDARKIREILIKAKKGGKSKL
Chain of Nuclear receptor subfamily 1 group I member 3 (Homo sapiens) (Q14994 whole entry, looked up): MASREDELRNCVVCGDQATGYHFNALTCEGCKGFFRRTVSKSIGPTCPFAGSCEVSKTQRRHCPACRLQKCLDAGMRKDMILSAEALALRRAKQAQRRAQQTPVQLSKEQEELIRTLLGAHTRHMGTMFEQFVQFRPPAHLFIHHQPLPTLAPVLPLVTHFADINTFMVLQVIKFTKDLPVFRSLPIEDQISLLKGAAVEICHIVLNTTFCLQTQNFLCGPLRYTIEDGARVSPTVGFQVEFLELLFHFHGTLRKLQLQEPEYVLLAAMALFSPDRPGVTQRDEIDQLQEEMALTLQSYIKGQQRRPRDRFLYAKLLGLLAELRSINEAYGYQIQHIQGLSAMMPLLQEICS

As to `Nc1nc2ccc(OC(F)(F)F)cc2s1`, the results for the Potency in experiment [1] and in [5] were 24.5 µM (active) and 11.9 µM (active), respectively. Further, the Potency entry in experiment [2], in [3], in [4], in [6], in experiment [7] and in experiment [8] was “inactive” in each case. Besides, the Potency entry in [9], in experiment [10], in experiment [11] and in [12] was “inactive” each time.

For `Cc1ccc(N(CC2=NCCN2)c2cccc(O)c2)cc1`, the Potency result in experiment [1], in experiment [2], in [3], in experiment [4], in experiment [5] and in experiment [6] was “inactive” each time. Moreover, the Potency result in experiment [7], in experiment [8], in [10], in [11], in experiment [13] and in [12] was “inactive” throughout.

`Cc1ccc2c(c1[N+](=O)[O-])C(=O)c1ccccc1C2=O`: the Potency entry in [1], in experiment [5], in experiment [14], in experiment [7], in experiment [8] and in experiment [9] was “inactive” throughout. Moreover, the Potency entry in [10], in experiment [16], in [11] and in [12] was “inactive” in each case. The Potency in experiment [2] was 6.73 µM (active); in [4] it was 0.673 µM (active); in experiment [13] it was 0.958 µM (active). The molecule was classed as inactive in experiment [15].

As for `Cc1cc([N+](=O)[O-])ccc1N`, the Potency in experiment [17] is 33.9 µM (active). Moreover, the Potency result in experiment [4], in experiment [5], in experiment [7], in experiment [8], in [10] and in experiment [11] was “inactive” each time. The Potency entry in experiment [12] is “inactive”. Moreover, the result in [15] was inactive.

On to `O=C(c1ccccc1)c1ccc(O)cc1`, for which the Potency in [17] was 69.4 µM (active). The Potency result in experiment [2], in [3], in [4], in experiment [6], in experiment [14] and in experiment [18] was “inactive” throughout. In addition, the Potency entry in experiment [7], in [8], in experiment [11], in [13] and in experiment [12] was “inactive” throughout. Moreover, in experiment [15], the call was inactive. Further, the activity change, positive = activation in experiment [19] was -59.8%.

In the case of `CNS(=O)(=O)c1cc(C(=O)N2CCC(CCN3C4CCC3CC(n3c(C)nc5ccccc53)C4)(c3cccc(F)c3)CC2)c(Cl)cc1F` (stereo unspecified), the results for the Potency in [17], in experiment [8] and in experiment [13] were 13.7 µM (active), 3.89 µM (active) and 5.49 µM (active), respectively. Besides, the Potency result in [1], in experiment [3], in [7], in experiment [9], in experiment [10] and in experiment [12] was “inactive” in each case.

In the case of `CCCCCCCCCCCSCC(=O)O`, the Potency result in [17], in experiment [2], in [3], in experiment [4], in [5] and in experiment [6] was “inactive” throughout. Further, the Potency entry in [14], in [18], in experiment [7], in experiment [9], in [10] and in [11] was “inactive” in each case. The Potency result in experiment [13] and in experiment [12] was “inactive” each time. Besides, the outcome in experiment [15] was inactive. In addition, the activity change, positive = activation in experiment [19] was -19.7%.

`Nc1ccc(N=Nc2ccc(N)cc2)cc1`: the Potency in experiment [17] is 27.3 µM (active); in experiment [1], 4.48 µM (active). Further, the Potency result in experiment [4], in experiment [5], in [7], in experiment [10], in experiment [11] and in experiment [13] was “inactive” throughout. For the same molecule, the Potency result in [12] is “inactive”. For the same molecule, in experiment [15], the molecule was classed as inactive.

Turning to `O=[N+]([O-])c1ccc2ncccc2c1`, the Potency entry in experiment [17], in [2], in [3], in experiment [4], in [5] and in [6] was “inactive” each time. Besides, the Potency entry in experiment [18], in experiment [7], in [8], in [10], in experiment [11] and in [13] was “inactive” each time. Further, the Potency result in experiment [12] was “inactive”. The molecule was classed as inactive in experiment [15]. The activity change, positive = activation in experiment [19] was -20.1%.
